Results published in the supplement of paper PMC8728848.
This excerpt belongs to a sample that is enriched for the strongest signals.

How the values were obtained:
Experiment in all cases: glycan array binding signal (z-score within array); higher = stronger binding
Conditions in all cases: glycan notation: IUPAC condensed, linker removed
[1] = biological target: GalNAc(a1-3)GalNAc(b1-3)Gal(a1-4)Gal(b1-4)Glc
How it was run: (§1)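 From the Consortium for Functional Glycomics database, 3228 arrays were curated, keeping only those whose protein sequence was available. Binding is given as a within-array Z-score averaged across arrays sharing a protein sequence and across linkers. Negative Z-scores can be read as non-binding.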

[2] = biological target: GalNAc(a1-3)GalNAc(b1-3)Gal(a1-4)Gal(b1-4)GlcNAc
How it was run: as §1

GalNAc(b1-3)GalNAc = biological target: GalNAc(b1-3)GalNAc
How it was run: as §1

Glc(b1-4)Glc = biological target: Glc(b1-4)Glc
How it was run: as §1

GlcA(b1-6)Gal = biological target: GlcA(b1-6)Gal
How it was run: as §1

[3] = biological target: GlcNAc(a1-3)Gal(b1-4)GlcNAc
How it was run: as §1

[4] = biological target: GlcNAc(a1-4)Gal(b1-4)GlcNAc(b1-3)Gal(b1-4)GlcNAc
How it was run: as §1

[5] = biological target: GlcNAc(a1-4)Gal(b1-4)GlcNAc(b1-3)Gal(b1-4)GlcNAc(b1-3)Gal(b1-4)GlcNAc
How it was run: as §1

[6] = biological target: GlcNAc(a1-6)Gal(b1-4)GlcNAc
How it was run: as §1

[7] = biological target: GlcNAc(b1-3)Gal(b1-4)GlcNAc(b1-3)Gal(b1-4)GlcNAc(b1-2)Man(a1-3)[GlcNAc(b1-3)Gal(b1-4)GlcNAc(b1-3)Gal(b1-4)GlcNAc(b1-2)Man(a1-6)]Man(b1-4)GlcNAc(b1-4)[Fuc(a1-6)]GlcNAc
How it was run: as §1

Kdn(a2-3)Gal(b1-3)GalNAc = biological target: Kdn(a2-3)Gal(b1-3)GalNAc
How it was run: as §1

Kdn(a2-3)Gal(b1-4)Glc = biological target: Kdn(a2-3)Gal(b1-4)Glc
How it was run: as §1

Kdn(a2-6)Gal(b1-4)GlcNAc = biological target: Kdn(a2-6)Gal(b1-4)GlcNAc
How it was run: as §1

Man(a1-2)Man(a1-3)Man = biological target: Man(a1-2)Man(a1-3)Man
How it was run: as §1

[8] = biological target: Neu5Ac(a2-3)Gal(b1-4)GlcNAc6S
How it was run: as §1

[9] = biological target: Neu5Ac(a2-3)Gal(b1-4)[Fuc(a1-3)]GlcNAc(b1-3)Gal(b1-4)[Fuc(a1-3)]GlcNAc(b1-3)Gal(b1-4)[Fuc(a1-3)]GlcNAc
How it was run: as §1

[10] = biological target: Neu5Ac(a2-6)Gal(b1-4)GlcNAc(b1-2)Man(a1-3)[Man(a1-6)]Man(b1-4)GlcNAc(b1-4)GlcNAc
How it was run: as §1

[11] = biological target: Neu5Ac(a2-6)Gal(b1-4)GlcNAc(b1-2)Man(a1-6)Man(b1-4)GlcNAc(b1-4)GlcNAc
How it was run: as §1

[12] = biological target: Neu5Ac(a2-6)Gal(b1-4)GlcNAc(b1-2)Man(a1-6)[GlcNAc(b1-2)Man(a1-3)]Man(b1-4)GlcNAc(b1-4)GlcNAc
How it was run: as §1

[13] = biological target: Neu5Ac(a2-6)Gal(b1-4)GlcNAc(b1-3)Gal(b1-4)GlcNAc(b1-6)[Gal(b1-3)]GalNAc
How it was run: as §1

[14] = biological target: Neu5Ac(a2-6)Gal(b1-4)GlcNAc(b1-3)Gal(b1-4)[Fuc(a1-3)]GlcNAc(b1-3)Gal(b1-4)[Fuc(a1-3)]GlcNAc
How it was run: as §1

[15] = biological target: Neu5Ac(a2-6)Gal(b1-4)GlcNAc(b1-3)[Neu5Ac(a2-6)Gal(b1-4)GlcNAc(b1-6)]GalNAc
How it was run: as §1

[16] = biological target: Neu5Ac(a2-6)Gal(b1-4)GlcNAc(b1-6)[Gal(b1-3)]GalNAc
How it was run: as §1

[17] = biological target: Neu5Ac(a2-6)GalNAc(b1-4)GlcNAc6S
How it was run: as §1

[18] = biological target: Neu5Ac(a2-8)Neu5Ac(a2-3)Gal(b1-3)GalNAc(b1-4)[Neu5Ac(a2-8)Neu5Ac(a2-3)]Gal(b1-4)Glc
How it was run: as §1

Neu5Gc(a2-3)Gal(b1-4)Glc = biological target: Neu5Gc(a2-3)Gal(b1-4)Glc
How it was run: as §1

[19] = biological target: Fuc(a1-2)Gal(b1-3)GlcNAc(b1-2)Man(a1-3)[Fuc(a1-2)Gal(b1-3)GlcNAc(b1-2)Man(a1-6)]Man(b1-4)GlcNAc(b1-4)GlcNAc
How it was run: as §1

[20] = biological target: Fuc(a1-2)Gal(b1-3)GlcNAc(b1-3)[Fuc(a1-3)[Gal(b1-4)]GlcNAc(b1-6)]Gal(b1-4)Glc
How it was run: as §1

[21] = biological target: Fuc(a1-2)Gal(b1-3)[Fuc(a1-4)]GlcNAc
How it was run: as §1

[22] = biological target: Fuc(a1-2)Gal(b1-4)GlcNAc(b1-2)[Fuc(a1-2)Gal(b1-4)GlcNAc(b1-4)]Man(a1-3)[Fuc(a1-2)Gal(b1-4)GlcNAc(b1-2)Man(a1-6)]Man(b1-4)GlcNAc(b1-4)GlcNAc
How it was run: as §1

[23] = biological target: Fuc(a1-2)[Gal(a1-3)]Gal(b1-3)GlcNAc
How it was run: as §1

[24] = biological target: Fuc(a1-2)[GalNAc(b1-3)]Gal
How it was run: as §1

[25] = biological target: Fuc(a1-3)[Gal(b1-4)]GlcNAc(b1-3)GalNAc
How it was run: as §1

Gal(a1-3)Gal(b1-4)Glc = biological target: Gal(a1-3)Gal(b1-4)Glc
How it was run: as §1

Gal(a1-3)Gal(b1-4)GlcNAc = biological target: Gal(a1-3)Gal(b1-4)GlcNAc
How it was run: as §1

[26] = biological target: Gal(a1-3)[Gal(a1-4)]Gal(b1-4)GlcNAc
How it was run: as §1

Gal(a1-4)Gal(b1-4)GlcNAc = biological target: Gal(a1-4)Gal(b1-4)GlcNAc
How it was run: as §1

[27] = biological target: Gal(b1-3)Gal(b1-4)GlcNAc(b1-2)Man(a1-3)[Gal(b1-3)Gal(b1-4)GlcNAc(b1-2)Man(a1-6)]Man(b1-4)GlcNAc(b1-4)GlcNAc
How it was run: as §1

[28] = biological target: Gal(b1-3)GalNAc(b1-3)Gal(a1-4)Gal(b1-4)Glc
How it was run: as §1

Gal(b1-3)GlcNAc = biological target: Gal(b1-3)GlcNAc
How it was run: as §1

[29] = biological target: Gal(b1-3)GlcNAc(b1-3)Gal(b1-4)GlcNAc(b1-6)[Gal(b1-3)GlcNAc(b1-3)]Gal(b1-4)Glc
How it was run: as §1

[30] = biological target: Gal(b1-3)[Fuc(a1-4)]GlcNAc
How it was run: as §1

[31] = biological target: Gal(b1-3)[Fuc(a1-4)]GlcNAc(b1-2)Man(a1-3)[Gal(b1-3)[Fuc(a1-4)]GlcNAc(b1-2)Man(a1-6)]Man(b1-4)GlcNAc(b1-4)[Fuc(a1-6)]GlcNAc
How it was run: as §1

[32] = biological target: Gal(b1-3)[Fuc(a1-4)]GlcNAc(b1-3)Gal(b1-4)GlcNAc
How it was run: as §1

Gal(b1-4)Gal = biological target: Gal(b1-4)Gal
How it was run: as §1

[33] = biological target: Gal(b1-4)GlcNAc(b1-3)Gal(b1-3)GlcNAc
How it was run: as §1

[34] = biological target: Gal(b1-4)GlcNAc(b1-3)Gal(b1-4)[Fuc(a1-3)]GlcNAc(b1-3)Gal(b1-4)[Fuc(a1-3)]GlcNAc
How it was run: as §1

[35] = biological target: Gal(b1-4)GlcNAc(b1-3)[GlcNAc(b1-6)]Gal(b1-4)GlcNAc
How it was run: as §1

Gal3S(b1-3)GalNAc = biological target: Gal3S(b1-3)GalNAc
How it was run: as §1

Gal3S(b1-4)GlcNAc6S = biological target: Gal3S(b1-4)GlcNAc6S
How it was run: as §1

Gal3S6S(b1-4)GlcNAc6S = biological target: Gal3S6S(b1-4)GlcNAc6S
How it was run: as §1

Gal6S(b1-3)GlcNAc6S = biological target: Gal6S(b1-3)GlcNAc6S
How it was run: as §1

Gal6S(b1-4)GlcNAc = biological target: Gal6S(b1-4)GlcNAc
How it was run: as §1

[36] = biological target: GalNAc(b1-3)Gal(a1-4)Gal(b1-4)GlcNAc
How it was run: as §1

Glc(a1-4)Glc = biological target: Glc(a1-4)Glc
How it was run: as §1

B1: HPAIIITrx (Helix pomatia), Q1KM18 (protein)
chain: MLFVTIISLGLLAIVHGQCALKTIAFSAAIDREQTFDANQVVIYDIVITNHGNAYDNSTGLFTAPVDGMYSFQLNLLTIKEKEGWLELVHNGQLKVSVYAKQDSTYDSSSNSVIIKMKEGDRVNVRAHKKSGLFGRDDELYNTFSGHFLSGL
glycan array binding signal (z-score) [1]: 5.39
glycan array binding signal (z-score) [2]: 4.56
glycan array binding signal (z-score) (GalNAc(b1-3)GalNAc): -0.254
glycan array binding signal (z-score) (Glc(b1-4)Glc): -0.122
glycan array binding signal (z-score) (GlcA(b1-6)Gal): -0.196
glycan array binding signal (z-score) [3]: 0.416
glycan array binding signal (z-score) [4]: 1.69
glycan array binding signal (z-score) [5]: 2.06
glycan array binding signal (z-score) [6]: -0.341
glycan array binding signal (z-score) [7]: -0.228
glycan array binding signal (z-score) (Kdn(a2-3)Gal(b1-3)GalNAc): -0.152
glycan array binding signal (z-score) (Kdn(a2-3)Gal(b1-4)Glc): 0.214
glycan array binding signal (z-score) (Kdn(a2-6)Gal(b1-4)GlcNAc): -0.263
glycan array binding signal (z-score) (Man(a1-2)Man(a1-3)Man): -0.321
glycan array binding signal (z-score) [8]: -0.337
glycan array binding signal (z-score) [9]: 0.089
glycan array binding signal (z-score) [10]: -0.533
glycan array binding signal (z-score) [11]: -0.31
glycan array binding signal (z-score) [12]: -0.492
glycan array binding signal (z-score) [13]: -0.292
glycan array binding signal (z-score) [14]: -0.392
glycan array binding signal (z-score) [15]: -0.408
glycan array binding signal (z-score) [16]: -0.3
glycan array binding signal (z-score) [17]: -0.278
glycan array binding signal (z-score) [18]: -0.38
glycan array binding signal (z-score) (Neu5Gc(a2-3)Gal(b1-4)Glc): -0.237

B2: SEX4 (Arabidopsis thaliana), Q944A8 (protein)
chain: TQAMGAVLTYRHELGMNYNFIRPDLIVGSCLQTPEDVDKLRKIGVKTIFCLQQDPDLEYFGVDISSIQAYAKKYSDIQHIRCEIRDFDAFDLRMRLPAVVGTLYKAVKRNGGVTYVHCTAGMGRAPAVALTYMFWVQGYKLMEAHKLLMSKRSCFPKLDAIRNATIDILTGLKRKTVTLTLKDKGFSRVEISGLDIGWGQRIPLTLGKGTGFWILKRELPEGQFEYKYIIDGEWTHNEAEPFIGPNKDGHTNNYAKVVDDPTSVDGTTRERLSSEDPELLEEERSKLIQFLETCSEAEV
glycan array binding signal (z-score) [19]: -0.14
glycan array binding signal (z-score) [20]: -0.488
glycan array binding signal (z-score) [21]: -0.43
glycan array binding signal (z-score) [22]: 3.41
glycan array binding signal (z-score) [23]: -0.101
glycan array binding signal (z-score) [24]: -0.555
glycan array binding signal (z-score) [25]: 2.34
glycan array binding signal (z-score) (Gal(a1-3)Gal(b1-4)Glc): -0.237
glycan array binding signal (z-score) (Gal(a1-3)Gal(b1-4)GlcNAc): 0.108
glycan array binding signal (z-score) [26]: -0.539
glycan array binding signal (z-score) (Gal(a1-4)Gal(b1-4)GlcNAc): -0.482
glycan array binding signal (z-score) [27]: -0.329
glycan array binding signal (z-score) [28]: -0.231
glycan array binding signal (z-score) (Gal(b1-3)GlcNAc): -0.554
glycan array binding signal (z-score) [29]: -0.273
glycan array binding signal (z-score) [30]: -0.398
glycan array binding signal (z-score) [31]: -0.406
glycan array binding signal (z-score) [32]: 0.013
glycan array binding signal (z-score) (Gal(b1-4)Gal): -0.4
glycan array binding signal (z-score) [33]: -0.483
glycan array binding signal (z-score) [34]: -0.35
glycan array binding signal (z-score) [35]: -0.354
glycan array binding signal (z-score) (Gal3S(b1-3)GalNAc): -0.502
glycan array binding signal (z-score) (Gal3S(b1-4)GlcNAc6S): 0.229
glycan array binding signal (z-score) (Gal3S6S(b1-4)GlcNAc6S): 2.76
glycan array binding signal (z-score) (Gal6S(b1-3)GlcNAc6S): 1.27
glycan array binding signal (z-score) (Gal6S(b1-4)GlcNAc): 0.104
glycan array binding signal (z-score) [36]: -0.406
glycan array binding signal (z-score) (Glc(a1-4)Glc): -0.393
glycan array binding signal (z-score) (Glc(b1-4)Glc): -0.561
